Consider 14 compounds from PubChem BioAssay (Tox21).

Where “and” joins values, the source holds several entries; their conditions need not be identical. Equal entries are not always repeated. Results filed as inconclusive are left out. Calls of active or inactive are those of the source. Unless noted, calls follow the shape of the dose curve; as a rule, active = well fitted curve in the direction sought with a large enough effect in the repeat runs; inconclusive = weak or mixed curves; inactive = no such curve, though single readings can be large; an effect the other way counts as inactive or inconclusive.

Test [1] is described as follows: qHTS assay to test for compound auto fluorescence at 535 nm (green) in HEK293 cells (AID 720680). For orientation: Quantitative high-throughput screening tests each substance at several concentrations.
Test [2] in a line: qHTS assay to test for compound auto fluorescence at 460 nm (blue) in HEK293 cell free culture (AID 720681). The essentials:
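Test compounds were pinned into cell-free culture medium (DMEM with 10% FBS) and fluorescence was read directly at Ex/Em 405/460 nm. Signals were expressed as fluorescence equivalents of triamterene, with DMSO vehicle as control.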

The nature of test [3]: qHTS assay to test for compound auto fluorescence at 535 nm (green) in HEK293 cell free culture (AID 720682). The essentials: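 Using fluorescein as calibrant, autofluorescence was quantified at 485/535 nm in cell-free DMEM containing 10% FBS after pintool addition of compound or vehicle.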
Test [4] can be described thus: qHTS assay to test for compound auto fluorescence at 590 nm (red) in HEK293 cell free culture (AID 720683). The essentials:
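Tox21 10K library compounds were pinned into cell-free DMEM with 10% FBS and fluorescence was read at excitation 540 nm. Activity is expressed as Rose Bengal sodium equivalency.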

The nature of test [5]: qHTS assay to test for compound auto fluorescence at 590 nm (red) in HepG2 cell free culture (AID 720684). The essentials:
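Red fluorescence (540 nm excitation, 590 nm emission) was measured after compound transfer into cell-free MEM supplemented with 10% FBS. Values are equivalencies against Rose Bengal sodium.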

Test [6] is described as follows: qHTS assay to test for compound auto fluorescence at 460 nm (blue) in HepG2 cell free culture (AID 720685). In outline:
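Compound (23 nL) or DMSO pinned into cell-free MEM with 10% FBS; blue fluorescence read at 405/460 nm excitation/emission, expressed as auto-fluorescence equivalency to triamterene.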

Test [7] can be described thus: qHTS assay to test for compound auto fluorescence at 535 nm (green) in HepG2 cell free culture (AID 720686).
Test [8] can be described thus: qHTS assay to identify small molecule antagonists of the glucocorticoid receptor (GR) signaling pathway - cell viability counter screen (AID 720693). Also: nearly all actives have a fitted effect of over 55% in size.
Test [9] is described as follows: qHTS assay for identifying genotoxic compounds that show differential cytotoxicity against isogenic chicken DT40 cell lines with known DNA damage response pathways - wild type cell line (AID 743012). Also: nearly all actives have a fitted effect of over 60% in size. Also: potency is read from the fitted curve at half-maximal effect. The essentials:
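Wild-type DT40 cells (300/well) exposed to compounds for 40 hours at 37 C/5% CO2. Viability read by CellTiter-Glo luminescence after 30 min at room temperature.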

Test [10] in a line: qHTS assay for identifying genotoxic compounds that show differential cytotoxicity against isogenic chicken DT40 cell lines with known DNA damage response pathways - Rev3 mutant cell line (AID 743014). Also: nearly all actives have a fitted effect of over 55% in size. Also: potency is read from the fitted curve at half-maximal effect.
The nature of test [11]: qHTS assay for identifying genotoxic compounds that show differential cytotoxicity against isogenic chicken DT40 cell lines with known DNA damage response pathways - Rad54/Ku70 mutant cell line (AID 743015). Also: nearly all actives have a fitted effect of over 60% in size. Also: potency is read from the fitted curve at half-maximal effect.
The nature of test [12]: qHTS assay to identify small molecule antagonists of the androgen receptor (AR) signaling pathway - cell viability counter screen (AID 743033; also: nearly all actives have a fitted effect of over 45% in size; also: potency is read from the fitted curve at half-maximal effect).
A short description of test [13]: qHTS assay to identify small molecule antagonists of the androgen receptor (AR) signaling pathway using the MDA cell line - cell viability counter screen (AID 743041; also: nearly all actives have a fitted effect of over 45% in size; also: potency is read from the fitted curve at half-maximal effect). The essentials:
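MDA-kb2 AR-luc human breast carcinoma cells (MMTV-luciferase, AR/GR responsive) were treated with compounds plus R1881 agonist for 16 h at 37 °C. Viability was read as CellTiter-Fluor fluorescence in the same wells as the reporter assay.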

Test [14] has as its target Glucocorticoid receptor (Homo sapiens) (UniProt P04150). Nature of the test: qHTS assay to identify small molecule agonists of the glucocorticoid receptor (GR) signaling pathway (AID 720691; active = well fitted activation curve with a large enough effect in the signal ratio in the repeat runs, not every such curve was filed as active; the % refers to the signal ratio). The essentials:
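GR-bla HeLa cells carrying a GRE-driven beta-lactamase reporter, exposed to compounds for 18 h at 37 C. Reporter activation read as fluorescence after 2 h with LiveBLAzer B/G FRET substrate at room temperature.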

Test [15] has the same target. Nature of the test: qHTS assay to identify small molecule antagonists of the glucocorticoid receptor (GR) signaling pathway (AID 720692; active = well fitted inhibition curve with a large enough effect in the signal ratio in the repeat runs, not every such curve was filed as active; the % refers to the signal ratio). In outline:
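GR-bla HeLa cells carrying a GRE-driven beta-lactamase reporter received compound after 4 h plating, then dexamethasone (5 nM final). After 18 h at 37C, the FRET substrate was loaded for 2 h at room temperature and fluorescence read.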

Chain of Glucocorticoid receptor (Homo sapiens) (P04150 whole entry, looked up): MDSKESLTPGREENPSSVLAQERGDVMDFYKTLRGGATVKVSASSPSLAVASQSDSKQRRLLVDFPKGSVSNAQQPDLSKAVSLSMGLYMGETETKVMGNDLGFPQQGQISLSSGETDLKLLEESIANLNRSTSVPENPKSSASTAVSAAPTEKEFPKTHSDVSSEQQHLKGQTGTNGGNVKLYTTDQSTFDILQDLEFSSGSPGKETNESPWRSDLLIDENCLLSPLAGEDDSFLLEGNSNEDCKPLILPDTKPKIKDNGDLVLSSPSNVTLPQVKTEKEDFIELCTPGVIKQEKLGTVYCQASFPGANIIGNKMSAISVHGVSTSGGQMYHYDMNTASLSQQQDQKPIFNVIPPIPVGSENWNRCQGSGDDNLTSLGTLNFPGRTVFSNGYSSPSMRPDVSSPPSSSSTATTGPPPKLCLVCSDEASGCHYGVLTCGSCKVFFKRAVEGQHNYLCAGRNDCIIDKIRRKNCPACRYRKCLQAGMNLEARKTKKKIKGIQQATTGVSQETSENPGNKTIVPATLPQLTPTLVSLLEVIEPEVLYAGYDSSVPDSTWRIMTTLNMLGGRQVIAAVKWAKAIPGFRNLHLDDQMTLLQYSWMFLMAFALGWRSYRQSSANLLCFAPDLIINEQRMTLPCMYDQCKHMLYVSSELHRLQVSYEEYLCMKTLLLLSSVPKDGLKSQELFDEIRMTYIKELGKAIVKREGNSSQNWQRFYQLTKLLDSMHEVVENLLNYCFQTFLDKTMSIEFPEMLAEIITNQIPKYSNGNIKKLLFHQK

In the case of `Cc1ccc(C(C)(C)C)cc1`, the Potency entry in test [1], in test [2], in test [3], in [4], in [5] and in test [6] was “inactive” throughout. Besides, the Potency entry in test [7], in test [8], in test [9], in [10], in test [11] and in test [12] was “inactive” in each case. For the same compound, the Potency entry in test [13] was “inactive”.
Regarding `CCCN1C=CN(C)C1`, the Potency entry in test [1], in test [2], in [3], in test [4], in test [5] and in [6] was “inactive” in each case. Also, the Potency result in test [7], in test [8], in test [9], in [10], in test [11] and in test [12] was “inactive” in each case. Also, the Potency result in [13] was “inactive”.
As to `CCCCCCC(C)O` (centres undefined), the Potency result in [1], in test [2], in [3], in test [4], in [5] and in test [6] was “inactive” in each case. Moreover, the Potency entry in test [7], in test [14], in [15], in test [8], in test [9] and in test [10] was “inactive” each time. Also, the Potency result in test [11], in [12] and in [13] was “inactive” in each case.
In the case of `Cc1ccc(S(=O)(=O)NCl)cc1`, the Potency entry in test [1], in test [2], in [3], in [4], in test [5] and in test [6] was “inactive” in each case. In addition, the Potency result in test [7], in test [14], in [15], in [8], in [9] and in [10] was “inactive” in each case. Also, the Potency result in test [11], in [12] and in [13] was “inactive” throughout.
As for `O=[Se](O)O`, the Potency entry in test [1], in test [2], in test [3], in test [4], in [5] and in test [6] was “inactive” throughout. In addition, the Potency result in test [7], in test [8] and in test [12] was “inactive” throughout. Further, the Potency was 433 nM (active) and 5.23 µM (active) in [9]; 545 nM (active) and 4.16 µM (active) in [10]; 244 nM (active) and 2.34 µM (active) in [11].
As to `COC(=O)CC(=O)OC`, the Potency result in test [1], in test [2], in test [3], in [4], in test [5] and in test [6] was “inactive” each time. The Potency result in test [7], in [14], in [15], in [8], in [9] and in test [10] was “inactive” each time. Moreover, the Potency entry in [11], in test [12] and in [13] was “inactive” each time.
On to `Nc1ccc2c(O)cc(S(=O)(=O)O)cc2c1`, for which the Potency result in test [1], in [2], in test [3], in test [4], in [5] and in test [7] was “inactive” in each case. Moreover, the Potency result in test [14], in [8], in test [9] and in test [12] was “inactive” throughout.
Turning to `CN(C)CCCN1c2ccccc2Sc2ccc(Cl)cc21`, the Potency entry in test [1], in test [2], in [3], in test [4], in test [5] and in [6] was “inactive” each time. For the same compound, in test [7], the Potency result was “inactive”. Also, the Potency in [9] is 9.44 µM (active) and 13.7 µM (active); in test [10], 9.44 µM (active) and 27.3 µM (active); in test [11] it was 11.9 µM (active) and 19.3 µM (active); in [12], 24.5 µM (active); in test [13] it was 68.6 µM (active).
Turning to `CCCCCCCCCCCCCO`, the Potency result in [1], in [2], in test [3], in [4], in test [5] and in test [6] was “inactive” each time. Also, the Potency entry in [7], in test [14], in [15], in [8], in [9] and in test [10] was “inactive” in each case. The Potency result in test [11], in test [12] and in test [13] was “inactive” each time.
As for `C=CC(C)(O)CCC=C(C)C` (centres undefined), the Potency entry in test [1], in test [2], in [3], in [4], in [5] and in test [6] was “inactive” each time. The Potency entry in test [7], in [14], in test [15], in test [8], in test [9] and in [10] was “inactive” in each case. In addition, the Potency entry in test [11], in test [12] and in test [13] was “inactive” in each case.
`CC(C)(C)c1cccc(C(C)(C)C)c1O`: the Potency result in test [1], in test [2], in [3], in test [4], in [5] and in test [6] was “inactive” in each case. Moreover, the Potency result in [7], in [14], in test [15], in test [8], in test [9] and in test [10] was “inactive” each time. The Potency entry in test [11], in test [12] and in test [13] was “inactive” in each case.
Regarding `Cc1ccc(C)c(O)c1`, the Potency result in [1], in test [2], in test [3], in test [4], in test [5] and in test [6] was “inactive” throughout. The Potency result in [7], in test [14], in test [15], in test [8], in [9] and in test [10] was “inactive” throughout. Further, the Potency entry in test [12] and in test [13] was “inactive” each time.
Take `CC1(C)NC(=O)N(c2ccc([N+](=O)[O-])c(C(F)(F)F)c2)C1=O`: the Potency result in [1], in test [2], in test [3], in [4], in test [5] and in test [6] was “inactive” throughout. Besides, the Potency entry in [7], in [8] and in test [12] was “inactive” each time. For the same compound, the Potency in test [9] was 5.96 µM (active) and 4.86 µM (active); in [10], 10.6 µM (active) and 3.86 µM (active); in test [11] it was 9.44 µM (active) and 3.44 µM (active); in test [13], 61.1 µM (active).
For the compound `CCCCCC1C(=O)CCC1CC(=O)OC` (centres undefined), the Potency result in test [1], in [2], in [3], in test [4], in test [5] and in test [6] was “inactive” in each case. Besides, the Potency entry in [7], in test [8], in [9], in test [10], in test [12] and in test [13] was “inactive” in each case.
